Bioassay records as filed in PubChem BioAssay.
STAT1 activator: increases IFN-gamma driven STAT1 reporter signal; NIH 3T3 STAT1-luciferase reporter, luminescence; 100% = IFN-gamma alone, no compound; activation (% of control), % at 5.5 µM; 200,000 compounds, 2.6% hits;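 active means activation above the screen-wide mean activation plus 3 SD, cut at about 130% in these data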
Wee1 degr inh: human Wee1 degradation inhibition, primary screen. P30291. HeLa Luc-Wee1K328M stability, luciferase luminescence; 100% = proteasome inhibitor MG132 effect. reporter increase, % at 5 µM. 220,000 compounds, 1.2% hits. AID 1321;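 active means activation above the mean of all tested compounds plus 3 SD, set per screening run, cut at about 8.8% in these data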;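 further: cells exposed to compound for 20 h before luminescence read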
Target sequence (P30291 whole entry K328M): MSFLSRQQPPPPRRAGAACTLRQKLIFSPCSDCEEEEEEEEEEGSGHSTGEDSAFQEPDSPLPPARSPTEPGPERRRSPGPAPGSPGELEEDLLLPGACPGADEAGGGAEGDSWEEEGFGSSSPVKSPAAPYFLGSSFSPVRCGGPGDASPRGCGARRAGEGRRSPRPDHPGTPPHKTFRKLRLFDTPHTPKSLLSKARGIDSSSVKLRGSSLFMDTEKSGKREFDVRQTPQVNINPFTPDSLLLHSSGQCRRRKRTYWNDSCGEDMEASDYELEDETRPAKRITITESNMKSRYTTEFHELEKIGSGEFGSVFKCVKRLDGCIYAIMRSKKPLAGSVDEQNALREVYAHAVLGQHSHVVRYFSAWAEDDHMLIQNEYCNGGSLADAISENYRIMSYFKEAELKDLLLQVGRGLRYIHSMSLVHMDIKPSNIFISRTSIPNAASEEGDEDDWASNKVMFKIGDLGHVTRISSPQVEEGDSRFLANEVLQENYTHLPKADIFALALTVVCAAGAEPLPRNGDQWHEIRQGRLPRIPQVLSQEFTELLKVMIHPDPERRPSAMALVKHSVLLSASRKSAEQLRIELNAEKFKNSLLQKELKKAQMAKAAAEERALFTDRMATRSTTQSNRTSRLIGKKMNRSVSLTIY
NF-kB expr up: raises NF-kB expression in human neuronal cells; NF-kB reporter expression; stronger effect = higher value; fold change at 12.5 µM; 190,000 compounds, 1.6% hits; AID 1239; in the data active means fold change above about 3.3
APP 5UTR inh: APP translation inhibition; SH-SY5Y APP 5'UTR-luciferase reporter, luminescence; inhibition, % at 2 µM; 190,000 compounds, 0.82% hits; AID 1285;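 active means inhibition above a set limit, derived from the sample mean plus 3 SD, cut at about 45% in these data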
APP 5'UTR act: APP 5'UTR luciferase reporter activation; SH-SY5Y APP 5'UTR luciferase reporter, luminescence; zero percent = DMSO vehicle wells; activation, % at 2 µM; 190,000 compounds, 1% hits; AID 1276;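 active means activation above a set limit, based on mean plus 3 SD of controls, cut at about 140% in these data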
Hsp70 act: transcriptional activators of Hsp70; HeLa Hsp70 promoter luciferase reporter, luminescence; scaled: vehicle 0, proteasome-inhibitor control 100%; activation, % at 10 µM; 200,000 compounds, 0.04% hits; AID 1203;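 active means activation above the mean across all tested compounds plus 3 SD, cutoff set per campaign, cut at about 5.5% in these data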
Numbers stand for hits; 0 = inactive; - = no result given. Rows were chosen to be rich in hits. Some 4.8% of all compounds tested hit in one or more screens of this group.

SMILES | STAT1 activator | Wee1 degr inh | NF-kB expr up | APP 5UTR inh | APP 5'UTR act | Hsp70 act
O=C(CSc1nc(-c2ccccc2)ns1)N1CCOCC1 | 142 | 0 | 0 | 0 | 0 | 0
CN(C)S(=O)(=O)c1cccc(-c2nnc(-c3ccccc3)o2)c1 | 0 | 0 | 0 | 0 | 0 | 0
COC(=O)c1ccccc1NC(=O)COc1ccccc1 | 0 | 13.0 | 0 | 0 | 0 | 0
CCn1c(SCc2nc(-c3ccccc3)no2)nnc1-c1ccco1 | 0 | 0 | 0 | 0 | 0 | 0
COCC(=O)n1nc(-c2ccccc2)nc1NCc1ccccc1 | 137.1 | 0 | 0 | 0 | 0 | 0
COc1cccc(Nc2nc(N)nc(-c3oc4ccccc4c3C)n2)c1 | 134 | 0 | 0 | 76 | 0 | 0
C/C=C/c1ccc(OCCCCOc2c(OC)cccc2OC)c(OC)c1 | 0 | 15 | 0 | 0 | 0 | 0
CCn1cc(/C=C(/C#N)S(=O)(=O)c2ccccc2)cn1 | 0 | 0 | 0 | 0 | 0 | 0
COc1ccc([N+](=O)[O-])cc1NCc1ccccc1 | 143 | 0 | 0 | 0 | 0 | 0
CCOC(=O)c1ccc(NC(=O)Nc2ccc3c(c2)OCCO3)cc1 | 0 | 0 | 0 | 0 | 0 | 0
C/C(=N\NC(=O)c1cc2ccccc2cc1O)c1ccc2c(c1)OCO2 | 0 | 0 | 0 | 0 | 0 | 0
COc1cc(C(C(=O)NC2CCCCC2)N(Cc2cccs2)C(=O)Cc2c[nH]c3ccccc23)cc(OC)c1OC (configuration not stated) | 0 | 0 | 0 | 0 | 0 | 0
CC(C)CC(=O)Nc1ccc2ccccc2c1 | 0 | 0 | 0 | 0 | 0 | 0
CCNc1ccc(C(=O)NN=C2CCCC2)cc1[N+](=O)[O-] | 0 | 0 | 0 | 64.9 | 0 | 0
CC1=C(C(=O)Nc2cccc(F)c2)C(c2ccsc2)C2=C(CC(C)(C)CC2=O)N1 (configuration not stated) | 0 | 0 | 0 | 60.1 | 0 | 0
COc1ccccc1OC1OC2COC(c3ccco3)OC2C(O)C1NC(C)=O (configuration not stated) | 0 | 9.1 | 0 | 0 | 0 | 0
Cc1nnc2ccc(-c3ccc(NC(=O)c4ccco4)cc3)nn12 | 0 | 0 | 0 | 0 | 0 | 0
Cc1ccc2c(=O)c(C(=O)NCc3cccs3)c[nH]c2c1 | 0 | 0 | 0 | 0 | - | 0
c1ccc(-c2cnc(-c3ccccc3)nc2)cc1 | 0 | 0 | 9.4 | 0 | 0 | 0
C/C(=N\NC(=O)c1cccs1)c1cccnc1 | 0 | 0 | 0 | 0 | 0 | 0
CCS(=O)(=O)c1ccc(O)c(NC(=O)/C=C/c2ccc(Cl)cc2)c1 | - | 0 | - | - | - | -
CCCC12CN3CCN(CC(C3)/C1=N\NC(=O)c1ccc(F)cc1)C2 | 0 | 0 | 0 | 0 | 0 | 0
c1ccc(-n2cnc3cc(NCc4ccco4)ccc32)cc1 | 147 | 0 | 0 | 0 | 0 | 0
O=C(COc1ncnc2cc(Cl)ccc12)c1ccc2c(c1)OCCO2 | - | 0 | - | - | - | -
O=C(NCCN1C(=O)C2C3C=CC(C3)C2C1=O)Nc1ccc(Br)cc1 (configuration not stated) | 141 | 0 | 0 | - | - | 0
SMILES | STAT1 activator | Wee1 degr inh | NF-kB expr up | APP 5UTR inh | APP 5'UTR act | Hsp70 act
COc1cc(/C=N/N=C(N)N)ccc1OCc1ccccc1Cl | 0 | 0 | 4.3 | 0 | 0 | 0
COc1cc(C(=O)Oc2c(CN3CCOCC3)cc(Cl)c3cccnc23)cc(OC)c1OC | 0 | 0 | 3.8 | 0 | 0 | 0
C=CCn1c(SCC(=O)c2[nH]c(C)c(C(=O)OCC)c2C)nc2scc(-c3ccccc3)c2c1=O | 0 | 0 | 0 | 0 | 0 | 0
Cc1ccc2c(c1)C1OCCC1C1N2C(=O)C2C(C(=O)O)C3C=CC21O3 (configuration not stated) | 0 | 0 | 0 | 0 | 0 | 0
O=C(CC(NCc1ccccn1)C(=O)O)Nc1ccccc1Cl (configuration not stated) | 0 | 0 | 0 | 0 | 0 | 0
O=C(N/N=C/c1ccc(Cl)cc1)c1cc(-c2cccnc2)nc2ccccc12 | 0 | 0 | 0 | 0 | 0 | 0
O=C(CSc1nc(-c2ccc(F)cc2)cs1)N1CCOCC1 | 129 | 0 | 0 | 0 | 0 | 0
COc1ccccc1/C=C\C=N\n1c(-c2ccc(Cl)cc2Cl)n[nH]c1=S | 0 | 0 | 0 | 0 | 0 | 0
Cc1ccc(C(c2nnnn2C2CCCC2)N2CCc3ccccc32)cc1 (configuration not stated) | 0 | 9.1 | 0 | 0 | 0 | 0
O=[N+]([O-])c1ccccc1/C=C\C=N\N1CCN(c2ccccc2)CC1 | 0 | 0 | 0 | 0 | 0 | 0
Cn1cc(Br)c(C(=O)NNC(=O)c2ccc(Br)cc2)n1 | 0 | 0 | 0 | 0 | 0 | 0
N#CC1=C(N)SC(N)=C(C#N)C1c1ccc([N+](=O)[O-])cc1 | 0 | 10 | 0 | 0 | 0 | 0
Oc1ccc(-c2nc(-c3ccc(O)c(O)c3)cs2)cc1 | 0 | 0 | 3.8 | 94 | 0 | 0
CC1CN(C(=O)c2ccc(COc3ccc(C(C)C)cc3)o2)CC(C)O1 (configuration not stated) | 129.1 | 0 | 0 | 0 | 0 | 0
COc1ccc(-n2cnc3cc(NCc4cccs4)ccc32)cc1 | 131 | 0 | 0 | 0 | 0 | 0
COc1ccc(NC(=O)CN(Cc2ccccc2)S(C)(=O)=O)cc1 | 0 | 0 | 0 | 0 | 0 | 0
Cc1ccc2nc(CSc3nnc(-c4ccco4)o3)cc(=O)n2c1 | 0 | 0 | 0 | 0 | 0 | 0
COC(=O)c1ccccc1NC(=O)N1c2ccccc2CC1C (configuration not stated) | 0 | 0 | 0 | 0 | - | 0
Fc1ccccc1SCc1nnc(-c2ccccc2Br)o1 | 0 | 0 | 7.2 | 0 | 161 | 0
Brc1ccccc1-c1nnc(CSc2nnnn2-c2ccccc2)o1 | 0 | 0 | 0 | 0 | 0 | 0
O=C(O)/C=C\C(=O)Nc1ccccc1C#Cc1ccccc1 | 140 | 0 | 6.8 | 0 | 0 | 0
O=C(COc1ccc(-n2cnnn2)cc1)NC1CCCCC1 | 0 | 0 | 0 | 74 | 0 | 0
C/C(=N/NS(=O)(=O)c1ccc(C)cc1)c1cccc(NC(=O)c2cccc(Cl)c2)c1 | 0 | 0 | 0 | 0 | 0 | 0
COC(=O)c1ccc(C)c(NS(=O)(=O)c2ccc3c(c2)OCCO3)c1 | 0 | 0 | 0 | 93 | 0 | 0
Cc1ccc(S(=O)(=O)Nc2ccc3c(c2)ncn3C(C)(C)C)cc1 | 0 | 0 | 0 | 0 | 0 | 0
SMILES | STAT1 activator | Wee1 degr inh | NF-kB expr up | APP 5UTR inh | APP 5'UTR act | Hsp70 act
CCc1c(C)nc2ncnn2c1N1CCC(C(=O)Nc2ccc(C)cc2)CC1 | 0 | 0 | 0 | 0 | 0 | 0
O=C(CSc1nnc(NC(=O)Cc2ccc(F)cc2)s1)NCc1ccco1 | 0 | 10 | 0 | 0 | 0 | 0
Cc1ccc(N/N=C(\Cc2nc3ccccc3[nH]2)c2ccccc2)cc1 | 0 | 16.1 | 0 | 92.4 | 0 | 0
COc1cccc(C(=O)Nc2cccc(C(C)=O)c2)c1 | 0 | 0 | 0 | 0 | 0 | 0
CC(C)OC(=O)c1c(NC(=O)c2cccs2)sc2c1CCCC2 | 0 | 0 | 0 | 0 | 0 | 0
O=C(Nc1cccc(Cl)c1)Nc1ccnc(-c2cccnc2)n1 | 0 | 0 | 0 | 56 | 0 | 0
CC(C)N(C(=O)Cn1c(SCC(=O)Nc2nccs2)nc2ccccc21)C(C)C | 0 | 0 | 0 | 0 | 0 | 0
CCOC(=O)c1c(C)c(C(=O)Nc2cc(F)ccc2F)c(C)n1C | 0 | 0 | 4.33 | 0 | 0 | 0
O=C(Oc1c(CN2CCOCC2)cc(Cl)c2cccnc12)c1cccs1 | 0 | 0 | 0 | 0 | 0 | 0
CCCNC(=O)Nc1cc(OCC)c(N2CCOCC2)cc1OCC | 0 | 0 | 0 | 0 | 0 | 0
